The supplement of paper PMC7411640
Counter-ions that a name gives are not always drawn.

System: MDA-MB-468
Experiment: phospho-S6 immunofluorescence (DAPI-normalised), per-plate z-score; higher = higher phospho-S6 signal (less pathway suppression)
Details: 24 h
Method: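 GPCR-targeted compound library (MedChemExpress HY-L006) tested on MDA-MB-468 PTEN-null TNBC cells in 384-well plates at 0.1, 1 or 10 uM, combined with vehicle, GDC0941 450 nM or lapatinib 1 uM, for 24 h. Phospho-S6 (S240/244) immunofluorescence normalised to DAPI and expressed as a per-plate z-score; values are the mean of biological triplicates.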

SMILES | phospho-S6 immunofluorescence (z-score) (co-treatment: GDC0941 450 nM) | phospho-S6 immunofluorescence (z-score) (co-treatment: lapatinib 1 uM) | phospho-S6 immunofluorescence (z-score) (co-treatment: vehicle)
NC(N)=Nc1nc(CSCC/C(N)=N/S(N)(=O)=O)cs1 [Famotidine] (compound 10 µM) | -1.24 | -0.34 | -0.29
NC(=O)NC1NC(=O)NC1=O (stereo not drawn) [Allantoin] (compound 10 µM) | 0.67 | 0.13 | -0.01
CCC(=O)O[C@]1(C(=O)CCl)[C@@H](C)C[C@H]2[C@@H]3CCC4=CC(=O)C=C[C@]4(C)[C@@]3(F)[C@@H](O)C[C@@]21C [Clobetasol propionate] (compound 10 µM) | -0.19 | -0.09 | 0.7
CN/C(=N\CCSCc1nc[nH]c1C)NC#N [Cimetidine] (compound 10 µM) | 0.86 | 0.64 | -0.63
CC(C)c1cc(-c2ccc(F)c3ccccc23)nc(N)n1 (compound 10 µM) | -1.03 | 1.27 | 1.08
COc1cc(/C=C/C(=O)O)ccc1O [Ferulic acid (sodium)] (compound 10 µM) | 0.56 | 0.36 | 0.33
NCCCCN(Cc1nc2ccccc2[nH]1)[C@H]1CCCc2cccnc21 [AMD-070 (hydrochloride)] (compound 10 µM) | -4.2 | -3.44 | -3.01
COC(=O)CCc1ccc(OCC(O)CNC(C)C)cc1 (stereo not drawn) [Esmolol (hydrochloride)] (compound 10 µM) | 1.52 | 0.09 | -0.19
NC(N)=Nc1nc(CSCCN/C=N/S(=O)(=O)c2ccc(Br)cc2)cs1 [Ebrotidine] (compound 10 µM) | -4.2 | -3.36 | -1.7
C=CCN1CCc2c(cc(O)c(O)c2Cl)C(c2ccccc2)C1 (stereo not drawn) (compound 10 µM) | -0.13 | 1.66 | 1.76
NCCc1c[nH]cn1 [Histamine] (compound 10 µM) | 0 | 1.34 | 0.58
O=C(Nc1cccc2c(=O)cc(-c3nnn[nH]3)oc12)c1ccc(OCCCCc2ccccc2)cc1 [Pranlukast (hemihydrate)] (compound 10 µM) | 1.61 | 1.07 | 0.31
C[C@@H]1C[C@H]2[C@@H]3CCC4=CC(=O)C=C[C@]4(C)[C@@]3(Cl)[C@@H](O)C[C@]2(C)[C@@]1(OC(=O)c1ccco1)C(=O)CCl [Mometasone furoate] (compound 10 µM) | -0.46 | 0.3 | -1.92
COCCOc1ccc(N2CCN(CCn3ncc4c3nc(N)n3nc(-c5ccco5)nc43)CC2)cc1 [Preladenant] (compound 10 µM) | -0.66 | 0.79 | 0.97
CC(C)COc1ccc(CNC(=O)N(Cc2ccc(F)cc2)C2CCN(C)CC2)cc1 [Pimavanserin tartrate] (compound 10 µM) | -3.99 | -6.18 | -5.03
C/C(=N\NC(=O)C(NC(=O)c1ccccc1)c1n[nH]c(=O)c2ccccc12)c1cccc(Br)c1 (stereo not drawn) (compound 10 µM) | 0.96 | 0.13 | 0.95
Cn1c(=O)c2c(ncn2CC(=O)O)n(C)c1=O [Acefylline] (compound 10 µM) | 0.4 | 0.37 | -0.98
CN(C)CCC(c1ccc(Cl)cc1)c1ccccn1 (stereo not drawn) [Chlorpheniramine (maleate)] (compound 10 µM) | -5.85 | -10.5 | -8.97
CNCC(O)c1ccc(O)c(O)c1 (racemic) [DL-Epinephrine] (compound 10 µM) | 1.29 | 5.47 | 4.64
CC(C)NCC(O)COc1ccc(CC(N)=O)cc1 (stereo not drawn) [Atenolol] (compound 10 µM) | 0.35 | 1.32 | 0.52
N[C@@H](CCC(=O)O)C(=O)[O-].[Na+] [L-Glutamic acid monosodium salt] (compound 10 µM) | 0.12 | -0.6 | -0.39
CC(C)(C)C1CCC(N(Cc2ccc(C(=O)NCCC(=O)O)cc2)C(=O)Nc2ccc(OC(F)(F)F)cc2)CC1 (stereo not drawn) (compound 10 µM) | -3.4 | -4.75 | -1.64
CC(CN1c2ccccc2Sc2ccccc21)N(C)C (stereo not drawn) [Promethazine (hydrochloride)] (compound 10 µM) | -1.86 | -2.76 | -0.84
O=C(NCCCN1CCC2(CC1)OCc1ccccc12)[C@H]1CCCN1Cc1ccccc1 (compound 10 µM) | -1.61 | -1.57 | -0.4
C[C@]12CCC(=O)C=C1CC[C@@H]1[C@@H]2CC[C@@]2(C)[C@H]1CC[C@]2(O)C(=O)CO [Cortodoxone] (compound 10 µM) | -0.95 | 1.37 | -0.43
C[C@@H]1C[C@H]2[C@@H]3CCC4=CC(=O)C=C[C@]4(C)[C@@]3(F)[C@@H](O)C[C@]2(C)[C@@]1(O)C(=O)CO [Dexamethasone] (compound 10 µM) | 0.1 | 0.34 | 1.02

SMILES | phospho-S6 immunofluorescence (z-score) (co-treatment: GDC0941 450 nM) | phospho-S6 immunofluorescence (z-score) (co-treatment: lapatinib 1 uM) | phospho-S6 immunofluorescence (z-score) (co-treatment: vehicle)
CCOC(=O)O[C@]1(C(=O)OCCl)CC[C@H]2[C@@H]3CCC4=CC(=O)C=C[C@]4(C)[C@H]3[C@@H](O)C[C@@]21C [Loteprednol Etabonate] (compound 10 µM) | -0.86 | 0.31 | -1.08
CCN(Cc1ccncc1)C(=O)C(CO)c1ccccc1 (stereo not drawn) [Tropicamide] (compound 10 µM) | 0.17 | 1.42 | -0.17
CCCN(CCN1CCN(c2ccccc2OC)CC1)C1CCc2ncsc2C1 (stereo not drawn) [ST-836 (hydrochloride)] (compound 10 µM) | 0.29 | -0.62 | 0.1
OC[C@H]1O[C@@H](n2cnc3c(N[C@H]4CCC[C@@H]4O)ncnc32)[C@H](O)[C@@H]1O (compound 10 µM) | 0.54 | 0.82 | 0.2
Cn1cc(C(=O)[C@@H]2CCc3[nH]cnc3C2)c2ccccc21 [Ramosetron (Hydrochloride)] (compound 10 µM) | -1.27 | 0 | -0.92
O=C(O[C@@H]1C[C@@H]2C[C@H]3C[C@H](C1)N2CC3=O)c1c[nH]c2ccccc12 [Dolasetron (Mesylate hydrate)] (compound 10 µM) | 0.52 | -0.24 | 0.62
CCCSc1nc(N[C@@H]2C[C@H]2c2ccc(F)c(F)c2)c2nnn([C@@H]3C[C@H](OCCO)[C@@H](O)[C@H]3O)c2n1 [Ticagrelor] (compound 10 µM) | -1.29 | 0.02 | 1.13
Nc1nc2c(cnn2CCc2ccccc2)c2nc(-c3ccco3)nn12 (compound 10 µM) | -0.2 | 1.51 | 3.1
C=CCc1ccccc1OCC(O)CNC(C)C (stereo not drawn) [Alprenolol (hydrochloride)] (compound 10 µM) | 0.45 | -0.09 | 1.12
Fc1ccc(-c2cncc(CN3CCN(c4cccc5c4OCCO5)CC3)c2)cc1 [Adoprazine] (compound 10 µM) | -2.84 | -1.05 | -2.49
CN(C)N(C)C(=O)[C@@]1(Cc2ccccc2)CCCN(C(=O)[C@@H](Cc2c[nH]c3ccccc23)NC(=O)C(C)(C)N)C1 [Anamorelin] (compound 10 µM) | -0.16 | -2.31 | 0.4
COC(=O)[C@@H]1[C@H]2C[C@H]3c4[nH]c5ccccc5c4CCN3C[C@@H]2CC[C@@H]1O [Yohimbine (Hydrochloride)] (compound 10 µM) | 0.62 | 0.56 | 1.59
OC(CCCN1CCCCC1)(c1ccccc1)c1ccccc1 [Diphenidol (hydrochloride)] (compound 10 µM) | 0.19 | 1.09 | 0.38
C[C@H](NC(=O)C(C)(C)Oc1ccc(C(F)(F)F)cn1)[C@@H](Cc1ccc(Cl)cc1)c1cccc(C#N)c1 [Taranabant] (compound 10 µM) | -4.19 | -2.35 | -2.4
CCOc1nc2cccc(C(=O)O)c2n1Cc1ccc(-c2ccccc2-c2nnn[nH]2)cc1 [Candesartan] (compound 10 µM) | 1 | 0.32 | 0.19
OCC1OC(n2cnc3c(NCCc4ccccc4)ncnc32)C(O)C1O (stereo not drawn) [N6-(2-Phenylethyl)adenosine] (compound 10 µM) | 0.87 | 1.11 | 0.72
O=C1O[C@]2(CC[C@H](C(=O)Nc3ccn(-c4ccccc4F)n3)CC2)c2cnccc21 (compound 10 µM) | 0.73 | -0.47 | 0.3
CC(C)[C@H](NC(=O)[C@H](CCCN=C(N)N)NC(=O)[C@@H](N)CC(=O)O)C(=O)N[C@@H](Cc1ccc(O)cc1)C(=O)N[C@H](C(=O)N[C@@H](Cc1cnc[nH]1)C(=O)N1CCC[C@H]1C(=O)N[C@@H](Cc1ccccc1)C(=O)O)C(C)C [Angiotensin II 5-valine] (compound 10 µM) | 1.16 | 0.49 | 0.07
CCCNS(=O)(=O)Nc1ncnc(OCCOc2ncc(Br)cn2)c1-c1ccc(Br)cc1 [Macitentan] (compound 10 µM) | 0.32 | 0.71 | -0.16
COc1ccccc1N1CCN(CCN(C(=O)C2CCCCC2)c2ccccn2)CC1 (compound 10 µM) | -0.49 | 0.26 | -0.79
CCCCc1ccc(NS(=O)(=O)c2ccc(F)cc2)cc1 (compound 10 µM) | -3.59 | -8.48 | -10.2
COc1cc(N)c(Cl)cc1C(=O)NC1CCN(CCCOc2ccc(F)cc2)CC1OC (stereo not drawn) [Cisapride] (compound 10 µM) | -1.02 | -1.88 | -0.58
O=S(=O)(O)c1cc(O)ccc1O [Ethamsylate] (compound 10 µM) | 0 | -0.05 | 0.76
CC(C[N+](C)(C)C)OC(N)=O (stereo not drawn) [Bethanechol (chloride)] (compound 10 µM) | 0.67 | 0.01 | 0.6
Clc1ccc2c(c1)N=C(N1CCNCC1)c1ccccc1N2 [N-Desmethylclozapine] (compound 10 µM) | -0.56 | -3.16 | -0.88
